# In PubChem BioAssay AID1476 (National Center for Advancing Translational Sciences (NCATS), 2009):
# Among all 200,000 compounds or so, about 4,500 (2.2%) were called active. Roughly 12% stayed inconclusive and do not appear here. The full list was thinned out, with actives kept by preference. Unmarked numbers belong to inactive results. The call rests on the fitted dose curve; in most records, active means well fitted inhibition curve with a large enough effect; inconclusive means small, poorly fitted or top-dose-only effect, or effect the other way; inactive means flat fitted curve, though single readings scatter.
# Target: Cruzipain (Trypanosoma cruzi) (UniProt P25779)
# Experiment: qHTS Assay for Promiscuous and Specific Inhibitors of Cruzain (without detergent); further: nearly all actives have a fitted effect of over 40% in size
# Conditions: purified cruzain, Z-FR-AMC fluorescence, no detergent
# Procedure: Cruzain is a cysteine protease from the tropical parasite Trypanosoma cruzi. Dual qHTS experiment was performed against the NCGC compound collection in order to 1) identify novel inhibitors of the enzyme and 2) profile the compound collection for promiscuous inhibitors operating via colloidal aggregation (by performing detergent-free and detergent-containing comparison screens). Cruzain was assayed by the use of fluorogenic coumarin-based substrate Z-FR-AMC: proteolytic cleavage releases AMC, whose fluorescence is measured at 360 nm excitation and 450 nm emission. Purified cruzain was supplied by the labs of Prof. James McKerrow and Brian Shoichet, UC San Francisco.
# This assay had 0.00005% Triton X-100 concentration. See also releated assay "qHTS Assay for Promiscuous and Specific Inhibitors of Cruzain (with detergent)" with 0.01% Triton X-100.
# See following references for additional details:
# Assay Provider: Shoichet, Brian; University of California, San Fancisco
# Screening Center PI: Austin, C.P.
# Screening Center: NIH Chemical Genomics Center [NCGC]
# Buffer: 100 mM Sodium Acetate, pH 5.5, 5 mM DTT, Triton X-100 concentration: 0.01%.
# Buffer in columns 3 and 4 as negative control (no enzyme).
# Substrate solution: 2 uM final concentration of Z-FR-AMC (catalog number I-1160, Bachem) dispensed throughout the plate.
# Enzyme: 1.5 nM Cruzain final concentration in columns 1, 2, 5-48. Column 1 is neutral (100% activity). Column 2 contained titration of covalent inhibitor K11777, starting concentration 1 mM, then 1:2 dilution in duplicate).
# Three uL of enzyme or buffer were dispensed to 1536-well Greiner black solid bottom plates. Compounds and controls (23 nL) were transferred via Kalypsys PinTool. The plates were incubated for 15 min at room temperature, and then 1 uL of substrate solution was added to start the reaction. The plates were immediately transferred to and read 4 times every 30 seconds for 2 min on ViewLux High-throughput CCD imager (Perkin-Elmer) using 360 nm excitation and 450 nm emission fluorescence protocol. The fluorescence intensity difference between the third and the first time points (time lapse of 60 seconds) was used to compute reaction progress.
# Potency means the concentration at half of the fitted maximal effect.
# Chain of Cruzipain (Trypanosoma cruzi) (P25779 123-467 limits assumed): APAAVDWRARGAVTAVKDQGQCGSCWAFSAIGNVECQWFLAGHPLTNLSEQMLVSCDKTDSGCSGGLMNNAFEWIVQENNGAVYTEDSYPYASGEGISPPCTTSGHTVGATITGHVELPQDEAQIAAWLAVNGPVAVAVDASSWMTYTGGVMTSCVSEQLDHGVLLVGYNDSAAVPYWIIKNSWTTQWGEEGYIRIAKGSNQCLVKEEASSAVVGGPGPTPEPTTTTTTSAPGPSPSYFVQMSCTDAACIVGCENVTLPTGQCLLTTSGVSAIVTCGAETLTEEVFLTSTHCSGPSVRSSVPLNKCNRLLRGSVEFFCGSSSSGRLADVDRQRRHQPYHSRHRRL
SMILES,"max response, negative = inhibition",Potency
O=C(NCCc1ccccc1)c1ccc2c(c1)N(Cc1ccccc1)C(=O)c1ccccc1S2(=O)=O,,20 µM (active)
CCOc1ccccc1NC(=O)Cn1nnc(C(=O)Nc2ccc(C)c(C)c2)c1N,0.467%,
O=C(CCC(=O)N1CC2CCCN2c2ccccc21)NCc1ccccc1Cl (stereo unspecified),-16.5%,
CCCCN1C(=O)c2[nH]nc(-c3ccccc3O)c2C1c1cccc(OCc2ccccc2)c1 (stereo unspecified),-70.8%,
Cc1c(C2=CCN(S(=O)(=O)c3ccc(Cl)cc3)CC2)c2ccccc2n1C,,31.6 µM (active)
Fc1cccc(-n2ncc3c2ncn2nc(-c4ccccc4Cl)nc32)c1,-11.9%,
Cc1ccc(NC(=O)c2cc3cc(C)ccc3n2C)cc1,-3.53%,
CCc1ccc2c(c1)C1(NN=C(c3ccccc3)S1)C(=O)N2 (stereo unspecified),-24.1%,
COc1ccc(CNC(=O)CSCc2nc(-c3ccccc3F)oc2C)cc1,-2.99%,
COc1ccccc1C(=O)OCc1cc(=O)n2nc(-c3cccs3)sc2n1,-3.73%,
O=C(NC(c1ccccc1)c1ccccc1)N1CCN(CCO)CC1,-2.87%,
Cc1ccccc1NC(=O)c1ccc(COc2ccc3c(C)cc(=O)oc3c2)cc1,,10 µM (active)
COc1cccc(NC(=S)NCCCN2CCOCC2)c1,9.47%,
COc1ccc(NC(=O)Cn2c(=O)n(Cc3ccco3)c(=O)c3ccccc32)cc1,-4.83%,
CCc1nn(CC(=O)NCC(C)c2ccccc2)c(=O)c2cc3occc3n12 (stereo unspecified),-11.2%,
CCN(c1ccc(Cl)cc1)S(=O)(=O)c1nnc(NC(=O)c2ccco2)s1,3.14%,
COc1ccc(Oc2coc3cc(OC(=O)c4cncc(Br)c4)ccc3c2=O)cc1,-23.9%,
COc1ccc(C)cc1Nc1nc2ccccc2c2nnc(C)n12,-0.388%,
O=C(CCn1c(=S)[nH]c2ccccc2c1=O)NCCCN1CCCC1=O,7.76%,

SMILES,"max response, negative = inhibition",Potency
CCOc1ccc(S(=O)(=O)c2cn(Cc3ccc(OC)cc3)c3ccc(F)cc3c2=O)cc1,0.948%,
COc1ccccc1CNC(=O)CCCCn1c(=O)c2ccccc2n(CC(=O)Nc2cc(Cl)ccc2C)c1=O,-2.88%,
CCCCN(CC)CCCNC(=O)c1nn(C)c2c1CS(=O)(=O)c1ccccc1-2,5.31%,
COc1ccc(F)cc1S(=O)(=O)Nc1ccc2c(c1)OCO2,9.18%,
Cc1ccc(CNC(=O)CSC2=Nc3ccccc3C3=NC(C)C(=O)N23)cc1 (stereo unspecified),-15.8%,
CCOCCn1ccc2c(OCC(=O)NCc3ccc(C)cc3)cccc2c1=O,4.16%,
O=C(CCCCn1c(=O)c2ccccc2n(CC(=O)Nc2cccc(C(F)(F)F)c2)c1=O)NCc1ccc2c(c1)OCO2,16.7%,
Cc1nc(Nc2ccc3c(c2)OCCO3)c2nnn(Cc3ccccc3Cl)c2n1,-5.56%,
O=C(CSc1nc2ccccc2[nH]1)c1cccs1,-7.22%,
O=C(COc1ccccc1)NCCc1nc2ccccc2[nH]1,,1 µM (active)
Cc1cccc(NC(=O)c2nnn(CC(=O)Nc3ccc(C(C)C)cc3)c2N)c1C,,20 µM (active)
CCOC(=O)c1oc2ccc(S(=O)(=O)n3nc(-c4ccccc4OC)cc3N)cc2c1C,-16.2%,
CN(CC(=O)Nc1ccccc1F)S(=O)(=O)c1ccc2c(c1)c(=O)n(C)c(=O)n2C,-13.2%,
COc1ccc(Cl)cc1NC(=O)CCC(=O)c1ccc(C)cc1,4.58%,
COc1ccc(C2Sc3ccccc3NC3=C2C(=O)c2ccccc23)c(OC)c1OC (stereo unspecified),-2.6%,
Cc1cc(C(=O)Nc2ccccc2N2CCOCC2)c2ccccc2n1,4.56%,
O=S(=O)(c1ccccc1)c1nc(-c2ccc(Cl)cc2Cl)oc1N1CCCCC1,-16.2%,
CCCCCCC(=O)Nc1nc(C)c(-c2csc(Nc3cccc(OC)c3)n2)s1,,10 µM (active)
Cc1oc2ncnc(N3CCOCC3)c2c1C(=O)NCCc1ccccc1,3.49%,

SMILES,"max response, negative = inhibition",Potency
CCOc1ccc(NC(=O)CSc2nc3c(c(=O)n2-c2ccccc2OC)SCC3)cc1,-2.8%,
COc1ccc(CCNC(=O)Cn2c(=O)n(-c3ccccc3)c(=O)c3c(C)c(C)sc32)cc1OC,-8.34%,
O=S(=O)(Nc1ccc2nc(-c3cccc(Cl)c3)oc2c1)c1ccccc1,5.84%,
COc1ccc(-c2nnc(SC(C)C#N)o2)cc1 (stereo unspecified),2.59%,
OCCNc1nc2ccccc2[nH]1,-0.339%,
O=C(NC1CC(=O)N(c2ccc(F)cc2)C1)c1ccc(S(=O)(=O)N2CCCC2)cc1 (stereo unspecified),8.64%,
CN(C(=O)CSc1nc(C2CC2)nc2ccccc12)c1nc(-c2ccccc2)cs1,,3.16 µM (active)
COc1ccc(-n2c(SCC(N)=O)nc3c(oc4ccccc43)c2=O)cc1,-4.62%,
O=C(/C=C/Nc1ccccc1)c1cnc(-c2ccccc2)s1,,12.6 µM (active)
CCOC(=O)c1c(C)oc2nc(C)nc(N(CC(C)C)CC(C)C)c12,-3.29%,
NS(=O)(=O)c1ccc(NC(=O)COC(=O)c2c3c(nc4ccccc24)/C(=C\c2ccc4c(c2)OCO4)CCC3)cc1,,20 µM (active)
CCC(=O)N1CCc2cc(S(=O)(=O)NC(CC(C)C)C(=O)NCCc3cccc(C)c3)ccc21 (stereo unspecified),-3.67%,
COc1cccc(/C=N\NC(=O)C2=NNC(=O)C2C)c1O (stereo unspecified),14.7%,
Clc1ccc(-c2nnc(SCc3nc4ccccc4s3)o2)cc1,-6.5%,
O=C1Nc2ccccc2C12Nc1ccccc1S2 (stereo unspecified),,25.1 µM (active)
O=C1CN(c2nc(-c3ccccc3)c3cc(Br)ccc3n2)c2ccccc2N1,,12.6 µM (active)
CCn1c(SCC(=O)N/N=C/C=C/c2ccccc2[N+](=O)[O-])nnc1-c1ccccc1,-1.88%,
COc1ccc(CNC(=O)CCc2c(C)nn(-c3ccc(N4CCCC4)nn3)c2C)cc1,3.65%,
